# Compound activity from PubChem.
# MITF inhib: MITF inhibition | inhibition, % (test concentration not listed) | TRPM1 promoter luciferase, luminescence, 24 h | AID 2240 | actives 0.28% (n = 37,000); in the data active means inhibition above about 85%; inconclusive means no clear call, values can overlap the other calls; inactive means below about 68%;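 further: human melanocyte line stably carrying TRPM1 promoter luciferase reporter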
# Shh pathway inh: blocks Sonic Hedgehog signaling; Shh-LIGHT2 Gli-luciferase reporter, 30 h; inhibition, % (concentration not given with the values); actives 2.1% (n = 22,000); AID 2313;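 active means mean inhibition across valid replicates above about 65%, limit read from the data; inconclusive means mean under the limit, yet half or more replicates past it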;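 further: pathway switched on by Shh-conditioned medium diluted 1 in 25 in low serum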
# PD-1 reversal: reversal of PD-1 mediated T-cell inhibition. activation, % (no concentration beside the values). AID 2316. primary human CD4 T cells, PD-L1 beads, CellTiter-Glo 96 h. 29,000 tested, under 10 active; call rule not given here
# NOMO-1 viab: STK33 inhibitor candidate reducing NOMO-1 cell viability | NOMO-1 AML viability, CellTiter-Glo luminescence, 72 h | inhibition, % (test concentration not listed) | actives 7.5% (n = 37,000) | AID 2330; in the data active means inhibition above about 80%; inconclusive means no clear call, values can overlap the other calls
# A number is an active result; - = inactive; ? = inconclusive; . = not tested or not shown; ! = a repeat was not active. Only some compounds are listed: those with a hit (about 8.1% of all), similar ones and a draw of the others.
SMILES,MITF inhib,Shh pathway inh,PD-1 reversal,NOMO-1 viab
C[C@@H]1CN([C@H](C)CO)C(=O)c2cccc(NS(=O)(=O)c3ccccc3)c2O[C@@H]1CN(C)Cc1ccc(-c2ccccc2)cc1,-,-,-,-
C[C@H](CO)N1C[C@H](C)[C@@H](CN(C)C(=O)Nc2ccc3c(c2)OCO3)Oc2ccc(NC(=O)Nc3ccc(F)cc3)cc2C1=O,-,-,-,-
C[C@H](CO)N1C[C@H](C)[C@H](CN(C)Cc2ccc(Oc3ccccc3)cc2)Oc2c(NC(=O)Nc3ccc(F)cc3)cccc2C1=O,-,-,-,-
C[C@H]1CN([C@@H](C)CO)C(=O)Cc2cc(NS(C)(=O)=O)ccc2O[C@@H]1CN(C)Cc1ccc(C(=O)Nc2ccccc2N)cc1,-,.,-,-
C=CS(=O)(=O)c1ccc(OC)c(N)c1,-,83,-,120
C[C@@H]1CN([C@H](C)CO)C(=O)Cc2cc(N(C)C)ccc2O[C@@H]1CN(C)S(=O)(=O)c1cccs1,-,68.8,.,-
COc1ccc(CN(C)C[C@@H]2Oc3c(NC(=O)Nc4ccccc4)cccc3C(=O)N([C@@H](C)CO)C[C@H]2C)cc1,-,-,.,100.2
COc1cccc(C(=O)NC(c2ccccc2OC)c2c(O)ccc3ccccc23)c1 (stereo unspecified),-,.,-,-
C[C@H](CO)N1C[C@H](C)[C@H](CN(C)Cc2ccc(C(=O)Nc3ccccc3N)cc2)Oc2c(NS(=O)(=O)c3ccc(Cl)cc3)cccc2C1=O,-,.,-,121
C[C@@H]1CN([C@H](C)CO)C(=O)c2cc(NC(=O)Cc3cn(C)c4ccccc34)ccc2O[C@@H]1CN(C)Cc1ccc(Oc2ccccc2)cc1,-,?,-,108
COc1cc(S(=O)(=O)n2cnc3ccccc32)c(OC)cc1Cl,-,.,.,84
C[C@H](CO)N1C[C@H](C)[C@H](CN(C)Cc2ccc(C(=O)Nc3ccccc3N)cc2)Oc2ccc(NC(=O)Nc3ccc4c(c3)OCO4)cc2CC1=O,-,.,-,127
COc1ccccc1CCNC(=O)c1cc(-c2ccncc2)nc2ccc(Br)cc12,-,.,-,94
C=C1CC[C@H]2[C@@](C)(CCC(O)[C@@]2(C)CO)[C@@H]1CCC1=CCOC1=O (stereo partly specified),-,-,-,-
COC(=O)c1ccc(C(=O)OC)c(NC(=O)c2ccccc2N(C)S(C)(=O)=O)c1,-,.,-,-
C[C@H](CO)N1C[C@H](C)[C@H](CN(C)Cc2ccccc2)Oc2ccc(NC(=O)Cc3cn(C)c4ccccc34)cc2C1=O,-,-,-,-
C[C@@H]1CN([C@@H](C)CO)C(=O)Cc2cc(NS(=O)(=O)c3ccc(F)cc3)ccc2O[C@@H]1CN(C)Cc1ccc(C(=O)Nc2ccccc2N)cc1,-,.,-,112.1
O=C(CSc1ccccc1)Nc1cccc(Oc2ccc3c(c2)C(=O)NC3=O)c1,-,.,.,-
COc1cc(-c2oc3cc(O)c(OC)c(O)c3c(=O)c2OC)ccc1O,-,-,-,120
C[C@H]1CN([C@@H](C)CO)C(=O)c2cc(NC(=O)NC3CCCCC3)ccc2O[C@H]1CN(C)Cc1ccc(C(=O)Nc2ccccc2N)cc1,-,.,-,-
C[C@H](CO)N1C[C@H](C)[C@H](CN(C)Cc2ccc3c(c2)OCO3)Oc2ccc(NC(=O)Nc3ccc(F)cc3)cc2C1=O,-,-,-,89
C[C@@H]1CN([C@H](C)CO)C(=O)c2cc(NC(=O)NC3CCCCC3)ccc2O[C@@H]1CN(C)Cc1ccc(C(=O)Nc2ccccc2N)cc1,-,.,-,99.0
C[C@@H]1CN([C@H](C)CO)C(=O)c2cccc(NC(=O)Nc3ccc(C(F)(F)F)cc3)c2O[C@@H]1CN(C)Cc1ccc(C(=O)O)cc1,-,-,-,-
CC(C)NC(=O)N(C)C[C@H]1Oc2ccc(NC(=O)CCN3CCOCC3)cc2CC(=O)N([C@H](C)CO)C[C@H]1C,-,-,-,-
C[C@@H]1CN([C@H](C)CO)C(=O)Cc2cc(NS(=O)(=O)c3ccc(F)cc3)ccc2O[C@@H]1CN(C)Cc1ccc(C(F)(F)F)cc1,-,?,-,111
SMILES,MITF inhib,Shh pathway inh,PD-1 reversal,NOMO-1 viab
CC(C)C1=NNC(=O)C1(C)C,-,-,-,-
C[C@@H]1CN([C@@H](C)CO)C(=O)c2cccc(NC(=O)Nc3ccc4c(c3)OCO4)c2O[C@H]1CN(C)Cc1ccc(C(=O)O)cc1,-,-,-,-
CCN(CC(=O)Nc1ccc(F)c(Cl)c1)S(=O)(=O)c1ccc(C)cc1,-,.,-,-
COc1cccc2c1C(=O)c1ccc3c(c1C2=O)C(=O)CC(C)(O)C3 (stereo unspecified),-,-,-,92.7
NNC(=O)CCCSc1nc2ccccc2s1,-,-,-,-
Cc1noc(C)c1S(=O)(=O)Nc1ccc2c(c1)CC(=O)N([C@H](C)CO)C[C@H](C)[C@H](CN(C)CC1CCCCC1)O2,-,-,-,-
C[C@@H]1CN([C@@H](C)CO)C(=O)Cc2cc(NC(=O)CCCN(C)C)ccc2O[C@@H]1CN(C)Cc1ccc(Oc2ccccc2)cc1,-,-,.,-
Cn1c(SCC(=O)Nc2ccc(I)cc2)nnc1-c1cc2ccccc2o1,-,.,-,-
C[C@@H]1CN([C@H](C)CO)C(=O)c2cc(NC(=O)Cc3cn(C)c4ccccc34)ccc2O[C@@H]1CN(C)Cc1ccc(-c2ccccc2)cc1,-,.,.,112
COc1ccc(NC(=O)N(C)C[C@@H]2Oc3ccc(NS(=O)(=O)c4ccc(C)cc4)cc3C(=O)N([C@H](C)CO)C[C@H]2C)cc1,-,.,-,-
Cc1ccc(S(=O)(=O)Nc2cccc3c2O[C@@H](CN(C)Cc2ccc(Oc4ccccc4)cc2)[C@H](C)CN([C@@H](C)CO)C3=O)cc1,-,-,.,-
C[C@@H]1CN([C@H](C)CO)C(=O)c2cccc(NC(=O)C3CCOCC3)c2O[C@@H]1CN(C)Cc1ccc(C(=O)Nc2ccccc2N)cc1,-,.,-,107.2
O=C1S/C(=C\c2ccc(N3CCOCC3)o2)C(=O)N1c1ccccc1,-,.,-,132
O=C1C=CC(=C(c2ccc(O)cc2)c2ccc(O)cc2)C=C1,-,66,.,108
COc1ccc(-n2c(=S)[nH]c3cc(C(=O)NC4CCCC(C)C4C)ccc3c2=O)c(OC)c1 (stereo unspecified),-,-,-,87
C[C@@H]1CN([C@@H](C)CO)C(=O)c2cc(NC(=O)Nc3ccc4c(c3)OCO4)ccc2O[C@@H]1CN(C)C,-,.,-,-
C[C@@H]1CN([C@H](C)CO)C(=O)Cc2cc(NC(=O)Nc3ccc(C(F)(F)F)cc3)ccc2O[C@@H]1CN(C)Cc1ccc(C(F)(F)F)cc1,-,-,-,120
Cc1ccc2c(c1)C(=O)C1(O)CCN(c3ccccc3)C1=N2 (stereo unspecified),-,-,-,109
COc1ccc(S(=O)(=O)Nc2cccc3c2O[C@@H](CN(C)Cc2ccc(C(=O)Nc4ccccc4N)cc2)[C@H](C)CN([C@H](C)CO)C3=O)cc1,-,.,-,-
Nc1ncnc2c1c(I)cn2C1OC(CO)C(O)C1O (stereo unspecified),88,-,.,114
CCc1nc(SCC(=O)Nc2ccc(C(=O)OC)cc2)n[nH]1,-,.,.,-
C[C@H]1CN([C@@H](C)CO)C(=O)c2cccc(NC(=O)Nc3ccc(C(F)(F)F)cc3)c2O[C@@H]1CN(C)CC1CCCCC1,-,-,.,81.6
